Test results taken from the supplement of paper PMC8728848.
This is one part of a sample in which the strongest signals are shown more often than they occur.

Legend:
Assay in all cases: glycan array binding signal (z-score within array); higher = stronger binding
Conditions in all cases: glycan notation: IUPAC condensed, linker removed
GalNAc(b1-4)Gal(b1-4)Glc = target: GalNAc(b1-4)Gal(b1-4)Glc
Summary of the method: (§1)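 Glycan array binding is given as a within-array Z-score, which can be read as non-binding when negative. The arrays, 3228 of them, came from the Consortium for Functional Glycomics database and were retained only where the protein sequence was available. Z-scores were averaged across arrays of the same protein sequence at different concentrations or buffers and across linkers.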

GalNAc(b1-4)GlcNAc = target: GalNAc(b1-4)GlcNAc
Summary of the method: as §1

[1] = target: Glc(a1-6)Glc(a1-6)Glc(a1-6)Glc
Summary of the method: as §1

[2] = target: GlcNAc(b1-2)Gal(b1-3)GalNAc
Summary of the method: as §1

[3] = target: GlcNAc(b1-3)Gal(b1-4)GlcNAc(b1-3)Gal(b1-4)GlcNAc(b1-3)Gal(b1-4)GlcNAc(b1-2)Man(a1-3)[GlcNAc(b1-3)Gal(b1-4)GlcNAc(b1-3)Gal(b1-4)GlcNAc(b1-3)Gal(b1-4)GlcNAc(b1-2)Man(a1-6)]Man(b1-4)GlcNAc(b1-4)[Fuc(a1-6)]GlcNAc
Summary of the method: as §1

[4] = target: GlcNAc(b1-3)Gal(b1-4)GlcNAc(b1-3)Gal(b1-4)GlcNAc(b1-3)Gal(b1-4)GlcNAc(b1-2)[GlcNAc(b1-3)Gal(b1-4)GlcNAc(b1-3)Gal(b1-4)GlcNAc(b1-3)Gal(b1-4)GlcNAc(b1-6)]Man(a1-6)[GlcNAc(b1-3)Gal(b1-4)GlcNAc(b1-3)Gal(b1-4)GlcNAc(b1-3)Gal(b1-4)GlcNAc(b1-2)Man(a1-3)]Man(b1-4)GlcNAc(b1-4)[Fuc(a1-6)]GlcNAc
Summary of the method: as §1

[5] = target: GlcNAc(b1-3)Gal(b1-4)GlcNAc(b1-3)Gal(b1-4)GlcNAc(b1-3)Gal(b1-4)GlcNAc(b1-3)Gal(b1-4)GlcNAc(b1-2)[GlcNAc(b1-3)Gal(b1-4)GlcNAc(b1-3)Gal(b1-4)GlcNAc(b1-3)Gal(b1-4)GlcNAc(b1-3)Gal(b1-4)GlcNAc(b1-6)]Man(a1-6)[GlcNAc(b1-3)Gal(b1-4)GlcNAc(b1-3)Gal(b1-4)GlcNAc(b1-3)Gal(b1-4)GlcNAc(b1-3)Gal(b1-4)GlcNAc(b1-2)Man(a1-3)]Man(b1-4)GlcNAc(b1-4)[Fuc(a1-6)]GlcNAc
Summary of the method: as §1

GlcNAc(b1-3)GalNAc = target: GlcNAc(b1-3)GalNAc
Summary of the method: as §1

GlcNAc(b1-3)Man = target: GlcNAc(b1-3)Man
Summary of the method: as §1

[6] = target: GlcNAc(b1-3)[GlcNAc(b1-6)]GalNAc
Summary of the method: as §1

[7] = target: GlcNAc(b1-4)GlcNAc(b1-4)GlcNAc(b1-4)GlcNAc(b1-4)GlcNAc(b1-4)GlcNAc
Summary of the method: as §1

Kdn(a2-3)Gal(b1-3)GlcNAc = target: Kdn(a2-3)Gal(b1-3)GlcNAc
Summary of the method: as §1

Man(a1-2)Man(a1-3)Man = target: Man(a1-2)Man(a1-3)Man
Summary of the method: as §1

[8] = target: Neu5Ac(a2-3)Gal(b1-4)GlcNAc(b1-2)Man(a1-3)[Neu5Ac(a2-3)Gal(b1-4)GlcNAc(b1-2)Man(a1-6)]Man(b1-4)GlcNAc(b1-4)GlcNAc
Summary of the method: as §1

[9] = target: Neu5Ac(a2-3)Gal(b1-4)GlcNAc(b1-3)Gal(b1-3)GlcNAc
Summary of the method: as §1

[10] = target: Neu5Ac(a2-3)Gal(b1-4)GlcNAc(b1-3)Gal(b1-4)GlcNAc
Summary of the method: as §1

[11] = target: Neu5Ac(a2-3)Gal(b1-4)GlcNAc(b1-3)GalNAc
Summary of the method: as §1

[12] = target: Neu5Ac(a2-3)Gal(b1-4)[Fuc(a1-3)]GlcNAc(b1-6)[Gal(b1-3)]GalNAc
Summary of the method: as §1

[13] = target: Neu5Ac(a2-3)[GalNAc(b1-4)]Gal(b1-4)GlcNAc(b1-3)GalNAc
Summary of the method: as §1

[14] = target: Neu5Ac(a2-6)Gal(b1-3)GlcNAc(b1-3)[Gal(b1-4)GlcNAc(b1-6)]Gal(b1-4)Glc
Summary of the method: as §1

[15] = target: Neu5Ac(a2-6)Gal(b1-4)GlcNAc(b1-3)Gal(b1-4)GlcNAc(b1-3)Gal(b1-4)GlcNAc
Summary of the method: as §1

[16] = target: Neu5Ac(a2-6)Gal(b1-4)GlcNAc(b1-3)Gal(b1-4)GlcNAc(b1-3)Gal(b1-4)GlcNAc(b1-2)Man(a1-3)[Neu5Ac(a2-6)Gal(b1-4)GlcNAc(b1-3)Gal(b1-4)GlcNAc(b1-3)Gal(b1-4)GlcNAc(b1-2)Man(a1-6)]GalNAc
Summary of the method: as §1

[17] = target: Neu5Ac(a2-6)Gal(b1-4)GlcNAc(b1-3)Gal(b1-4)GlcNAc(b1-3)[Neu5Ac(a2-6)Gal(b1-4)GlcNAc(b1-3)Gal(b1-4)GlcNAc(b1-6)]GalNAc
Summary of the method: as §1

[18] = target: Neu5Ac(a2-6)Gal(b1-4)GlcNAc(b1-6)[Gal(b1-3)GlcNAc(b1-3)]Gal(b1-4)Glc
Summary of the method: as §1

[19] = target: Neu5Ac(a2-6)GalNAc(b1-4)GlcNAc
Summary of the method: as §1

[20] = target: Neu5Ac(a2-8)Neu5Ac(a2-3)Gal(b1-4)GlcNAc
Summary of the method: as §1

[21] = target: Neu5Ac(a2-8)Neu5Ac(a2-8)Neu5Ac
Summary of the method: as §1

[22] = target: Neu5Gc(a2-3)Gal(b1-4)GlcNAc(b1-3)Gal(b1-4)GlcNAc(b1-2)Man(a1-3)[Neu5Gc(a2-3)Gal(b1-4)GlcNAc(b1-3)Gal(b1-4)GlcNAc(b1-2)Man(a1-6)]Man(b1-4)GlcNAc(b1-4)GlcNAc
Summary of the method: as §1

B1: PkBDPgamma (Plasmodium knowlesi) (protein)
chain: SAINQIFLQNNVMDKCNDKRKRGERDWDCPTEKDVCIPDRRYQLCMMEITNLVDTDTHFHSDIIFRKSYSRRRLIYDVGGRGDLLLKKYNNVYSEDLCKDIKWSLQDFGDIIMGTDMEGIGYSLVVQNNLRSIFGTGTSAELDRKKWWNDHKKDIWKAMILSVKEKNRYSAWNCKEDVQIKVEPQIYRWIREWGRDYMSEFREQRRKLNEKCEDKLYYSTMLICTLPPCNNACKSYDEWITGKKKQWDVLSTKFSSVKKAQKIETENIARAYDILKQELNGFNEVTFENEINKRDKLYNYFCVCIVQEARKNTQENVKNVGSGVESKAPSSNPINEAVKSSSGEGKVQEDSAHRSVNEGEGKSSTNEADPGSQPGAAASGGGSGGGTGGGVDLAPQMLRELQETNAALQDVRELLRQQVKEITFLKNTVMECDACGGPLDRNLPPLAPLGPTGGWSHPQFEK
For B1, the “glycan array binding signal (z-score)” value (GalNAc(b1-4)Gal(b1-4)Glc) was -0.243, the “glycan array binding signal (z-score)” value (GalNAc(b1-4)GlcNAc) was -0.002 and the “glycan array binding signal (z-score)” value [1] was 0.897. The “glycan array binding signal (z-score)” value [2] was -0.401, the “glycan array binding signal (z-score)” value [3] was 0.128 and the “glycan array binding signal (z-score)” value [4] was -0.196. For the same binder, the “glycan array binding signal (z-score)” value [5] was 2.27, the “glycan array binding signal (z-score)” value (GlcNAc(b1-3)GalNAc) was -0.356 and the “glycan array binding signal (z-score)” value (GlcNAc(b1-3)Man) was -0.084. The “glycan array binding signal (z-score)” value [6] was -0.331, the “glycan array binding signal (z-score)” value [7] was -0.371 and the “glycan array binding signal (z-score)” value (Kdn(a2-3)Gal(b1-3)GlcNAc) was -0.196. For the same binder, the “glycan array binding signal (z-score)” value (Man(a1-2)Man(a1-3)Man) was -0.276, the “glycan array binding signal (z-score)” value [8] was 0.46 and the “glycan array binding signal (z-score)” value [9] was -0.241. The “glycan array binding signal (z-score)” value [10] was 0.522, the “glycan array binding signal (z-score)” value [11] was -0.073 and the “glycan array binding signal (z-score)” value [12] was 0.362. For the same binder, the “glycan array binding signal (z-score)” value [13] was -0.323, the “glycan array binding signal (z-score)” value [14] was -0.324 and the “glycan array binding signal (z-score)” value [15] was 0.015. For the same binder, the “glycan array binding signal (z-score)” value [16] was 0.405, the “glycan array binding signal (z-score)” value [17] was 0.922 and the “glycan array binding signal (z-score)” value [18] was 1.24. For the same binder, the “glycan array binding signal (z-score)” value [19] was -0.045, the “glycan array binding signal (z-score)” value [20] was 0.25 and the “glycan array binding signal (z-score)” value [21] was -0.324. The “glycan array binding signal (z-score)” value [22] was 20.7.
